Assay outcomes as filed in PubChem.
PTAP-TSG101 blk: inhibitors of HIV-1 PTAP binding to human TSG101, validation; Q99816; Fluorescence polarization, FITC-PTAP peptide/Tsg101, 20 min; Potency, µM (titrated, usually from 115 µM), hits mostly inhibitors; 44,000 tested, under 10 active; AID 1347069
Target sequence (Q99816 whole entry, looked up): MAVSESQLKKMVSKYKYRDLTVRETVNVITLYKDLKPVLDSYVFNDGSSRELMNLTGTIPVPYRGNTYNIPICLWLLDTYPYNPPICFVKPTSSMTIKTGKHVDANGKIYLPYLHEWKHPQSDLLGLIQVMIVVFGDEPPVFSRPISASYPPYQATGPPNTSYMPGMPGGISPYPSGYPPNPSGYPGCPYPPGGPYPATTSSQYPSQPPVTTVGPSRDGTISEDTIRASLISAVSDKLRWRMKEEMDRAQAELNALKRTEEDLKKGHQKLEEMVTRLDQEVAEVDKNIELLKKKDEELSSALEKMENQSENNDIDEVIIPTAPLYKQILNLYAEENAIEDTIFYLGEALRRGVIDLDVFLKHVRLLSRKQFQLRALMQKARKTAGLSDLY
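Read-out is FITC fluorescence polarization. Compounds were added to Tsg101 binding domain (10 uM final), then FITC-PTAP peptide (50 nM final), 20 min at r.t. Total S+P intensity flags fluorescent compounds.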
HTT-AS act: activates huntingtin-antisense promoter activity. AID 1508624. HEK293 HTT-AS promoter firefly luciferase reporter, 24 h; response scale: percent change from vehicle, -100% = no light. Potency, µM (series often up to 57.5 µM), usual class: activators. 48,000 compounds, 0.24% hits; further: nearly all actives have a fitted effect of over 55% in size
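Firefly luciferase signal from promoter-reporter HEK293 cells was scaled between vehicle (0%) and zero RLU (-100%). Compounds were tested at final concentrations of up to 57.5 uM over 24 h at 37 degrees C. PTC124 at 50 uM final served as control inhibitor.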
GALK inh: inhibits human galactokinase; 44,000 tested, under 10 active; P51570; Potency, µM (titrated, usually from 57.5 µM), hits mostly inhibitors; recombinant GALK, Kinase-Glo ATP luminescence, 1 h
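Reactions with and without enzyme served as controls. GALK at 5 nM phosphorylates 100 uM galactose using 35 uM ATP (HEPES pH 8.0, Mg2+) for 1 h at RT, with luminescence read 10 min after adding Kinase-Glo Plus.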
HTT prom inh: inhibitors of huntingtin promoter activity. AID 1508623. Potency, µM (doses to about 57.5 µM), hits mostly inhibitors. HEK293 HTT promoter firefly luciferase reporter, 24 h. 48,000 compounds, 0.93% hits; further: nearly all actives have a fitted effect of over 50% in size
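HEK293 luciferase promoter-reporter cells (2,500/well) plated 24 h, then compounds added at up to 57.5 uM final for 24 h at 37 °C. Firefly luminescence by Dual-Glo, normalized to vehicle (0%) and zero RLU (-100%).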
B2AR arrestin ag: ADRB2 beta-arrestin recruitment. P07550. HTLA Tango cells, beta-arrestin recruitment, luciferase luminescence, 18 h. Potency, µM (titrated, usually from 46.1 µM), most hits filed as activators. 44,000 tested, under 10 active. AID 1347077
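Receptor–beta-arrestin recruitment read by tTA-responsive luciferase: compound titrations (up to 46 µM) incubated 18 h with Tango cells, then luminescent substrate 15 min at room temperature. Concentration-response fits classified by r2, efficacy and activity.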
DRV1 agonist: activates human resolvin D1 receptor GPR32. O75388. CHO-K1 GPR32 beta-arrestin PathHunter luminescence, 90 min; zero percent set by DMSO-only wells. activation, % at 76.9 µM. 48,000 compounds, 2.5% hits. AID 1346428;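 active means activation of at least 60% and not above a set upper limit, about 1 call in 100 departs from these limits; inconclusive means activation of 40% to 60%, or above that upper limit; inactive means activation under 40%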
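PathHunter beta-arrestin recruitment in CHO-K1 cells stably expressing ProLink-tagged GPR32. Cells were exposed to compound for 90 min at 37 C, then chemiluminescence was read after 1 h detection at ambient temperature; DMSO served as basal control.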
A number is an active result; i = inactive; ? = inconclusive; nt = no result shown; ! = not active in a repeat; [ ] = another dose, or the depositor's remark. Rows were chosen to be rich in hits. Some 3.7% of all compounds tested hit in one or more screens of this group. Unless noted, the call rests on the fitted dose curve; in most records, active means well fitted curve in the direction sought with a large enough effect; inconclusive means small, poorly fitted or top-dose-only effect, or another doubt; inactive means no such curve, though single readings can be large; an effect the other way counts as inactive or inconclusive.

SMILES	PTAP-TSG101 blk	HTT-AS act	GALK inh	HTT prom inh	B2AR arrestin ag	DRV1 agonist
O=C(O)[C@@H](c1ccc(OCc2ccc3ccccc3n2)cc1)C1CCCC1	nt	i	nt	i	nt	nt
NC[C@H]1O[C@H](O[C@H]2[C@@H](O)[C@@H](O[C@H]3O[C@H](CO)[C@@H](O)[C@H](N)[C@@H]3O)[C@H](N)C[C@@H]2N)[C@H](N)C[C@H]1O	nt	i	nt	i	nt	nt
Cc1ccc(NS(=O)(=O)c2cn(C)c(C)n2)c(Br)c1	i	i	i	i	i	i
CCOC(=O)c1ccc(O)c(O)c1	nt	i	nt	i	nt	i
CC(C)Oc1ccc2c(=O)c(-c3ccccc3)coc2c1	nt	0.86µM!	nt	i	nt	i
N#Cc1ccc(Oc2ccc3c(c2)COB3O)cc1	nt	i	nt	i	nt	nt
Cc1ccc(Cc2nc3ccccc3nc2SCC(=O)N2CCCCC2C)cc1 (stereo not drawn)	i	i	i	28µM	i	i
COc1ccc(N2CCN(C(=O)c3cccc(-n4c(C)nc5cccnc54)c3)CC2)cc1	i	i	i	?	i	i
CCCCOC(=O)c1ccc(NC(=O)c2ccc3c(c2)CCN3S(=O)(=O)c2ccccc2)cc1	i	i	i	?	i	i
CC(Sc1ncc(S(=O)(=O)c2ccc(C(C)C)cc2)c(N)n1)C(=O)Nc1ccccc1 (stereo not drawn)	i	i	i	32µM	i	i
Cc1ccc(C(=O)c2oc3ccccc3c2NC(=O)c2nc(S(C)(=O)=O)ncc2Cl)cc1F	i	i	i	i	i	75
COC(=O)c1ccc(CNC(=O)c2nc(Cn3nc(C)c(Br)c3C)no2)cc1	i	i	i	i	i	i
CCSc1nc2c([nH]c3ccccc32)c(=O)n1-c1ccc(F)cc1	i	i	i	i	i	79
Cc1nc(-c2ccc(F)cc2)sc1CCNC(=O)Cc1ccc(F)cc1	i	i	i	?	i	?
Cc1cccc(N2CCN(C(=O)Cn3c(C)c4cnn(-c5ccccc5)c(=O)c4c3C)CC2)c1C	i	i	i	10µM	i	i
COc1ccc(NC(=O)C2CCCN(S(=O)(=O)c3cccs3)C2)cc1 (stereo not drawn)	i	i	i	i	i	i
CCOC(=O)c1cccc(NC(=O)c2ccc3c(c2)nnn3CC)c1	i	i	i	i	i	61
CCc1ccc(C2=C(C)C(N3CCC(C(=O)Nc4ccc(F)cc4)CC3)=NS2(=O)=O)cc1	i	i	i	?	i	74
Cc1ccc(CNC(=O)c2nc(SCc3ccccc3F)ncc2Cl)cc1	i	i	i	i	i	i
COc1ccc(CN2CCc3nc(N4CCN(c5ccc(F)cc5)CC4)ncc3C2)c(OC)c1OC	i	i	i	1.6µM	i	i
Cc1nn(Cc2noc(C(=O)NCc3cccc(F)c3)n2)c(C)c1Br	i	i	i	i	i	73
O=c1c(-c2ccc(O)cc2)coc2cc(O)ccc12	nt	?	nt	i	nt	i
COC(=O)c1ccc(NC(=O)CSc2nc3cc4ccccc4cc3[nH]2)cc1	i	i	i	i[11.5 µM]	i	94
CC(=O)N1CCc2cc(CNS(=O)(=O)c3ccc(C(C)(C)C)cc3)ccc21	i	i	i	i	i	i
CCc1cccc(C)c1Nc1c(-c2ccc(N(C)C)cc2)nc2cnccn12	i	i	i	i	i	93
Cc1ccc(NS(=O)(=O)c2ccc(-n3cccn3)cc2)c(Br)c1	i	i	i	?	i	72
CC(=O)OCC(=O)[C@@]12N=C(C)O[C@H]1C[C@H]1[C@@H]3CCC4=CC(=O)C=C[C@]4(C)[C@@H]3[C@@H](O)C[C@@]12C	nt	i	nt	?	nt	nt
Cc1cccc(-n2ncc3c(Nc4ccc(Oc5ccc(Cl)cc5)cc4)ncnc32)c1	i	i	i	i	i	i
COc1ccc(N(Cc2ccccc2)C(=O)c2nc(SC)ncc2Cl)cc1	i	i	i	20µM	i	i
O=C(CSc1nccn1Cc1ccco1)Nc1ccc(F)cc1	i	i	i	i	i	i
